An excerpt weighted towards active compounds, which were near 18% of everything screened.
IL-1B inflam inh = inflammasome signaling inhibition, IL-1 beta readout; THP-1 LPS/ATP IL-1B secretion, AlphaLISA, 16 h; stronger effect = lower value; activity change, % at 57.5 µM; hit rate 4.7% among 360,000; AID 743279; in the data active = activity change below about -50%; inconclusive = mostly about -30% to -49%
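THP-1 cells pretreated 1 hr with compounds (up to 57.5 uM final), then stimulated with LPS (250 ng/mL final) plus ATP (1.25 mM final); secreted IL-1B measured by AlphaLISA after 16 hr, decreased signal indicating inhibition.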
CtBP-E1A inh = CtBP/E1A binding inhibition; AlphaScreen GST-E1A/His-CtBP binding, 1536-well; stronger effect = lower value; activity change, % (no concentration beside the values); hit rate 0.49% among 340,000; AID 651724; in the data active = activity change below about -65%; inconclusive = mostly about -30% to -63%
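In 5 uL wells, 23 nL compound meets equimolar GST-E1A and His-CtBP (5X stock 125 nM each) for 2 h, 37 °C. Beads (5X, 50 ug/mL) then 1 h, 37 °C, dark.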
Six1-Eya2 inh = blocks human Six1 binding to Eya2 | AlphaScreen GST-Six1/His-Eya2 binding, biochemical; stronger effect = lower value | activity change, % (concentration not given with the values) | hit rate 0.56% among 360,000 | AID 651725; in the data active = activity change below about -65%; inconclusive = mostly about -30% to -63%
Target sequence (O00167 whole entry, looked up): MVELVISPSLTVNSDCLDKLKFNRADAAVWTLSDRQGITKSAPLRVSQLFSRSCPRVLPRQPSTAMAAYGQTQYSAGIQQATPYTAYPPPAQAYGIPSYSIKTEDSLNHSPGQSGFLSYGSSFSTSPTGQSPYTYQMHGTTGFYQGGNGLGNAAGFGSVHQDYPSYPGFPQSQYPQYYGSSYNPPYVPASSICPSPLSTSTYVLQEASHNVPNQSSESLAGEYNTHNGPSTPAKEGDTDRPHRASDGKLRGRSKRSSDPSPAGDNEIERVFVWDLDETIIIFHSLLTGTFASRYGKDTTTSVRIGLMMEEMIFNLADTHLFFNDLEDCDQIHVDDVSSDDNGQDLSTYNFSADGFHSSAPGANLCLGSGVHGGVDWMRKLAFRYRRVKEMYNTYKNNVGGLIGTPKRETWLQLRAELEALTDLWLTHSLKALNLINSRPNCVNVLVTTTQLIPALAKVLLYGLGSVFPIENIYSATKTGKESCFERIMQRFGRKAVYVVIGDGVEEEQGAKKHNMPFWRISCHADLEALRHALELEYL
Target sequence (Q15475 whole entry, looked up): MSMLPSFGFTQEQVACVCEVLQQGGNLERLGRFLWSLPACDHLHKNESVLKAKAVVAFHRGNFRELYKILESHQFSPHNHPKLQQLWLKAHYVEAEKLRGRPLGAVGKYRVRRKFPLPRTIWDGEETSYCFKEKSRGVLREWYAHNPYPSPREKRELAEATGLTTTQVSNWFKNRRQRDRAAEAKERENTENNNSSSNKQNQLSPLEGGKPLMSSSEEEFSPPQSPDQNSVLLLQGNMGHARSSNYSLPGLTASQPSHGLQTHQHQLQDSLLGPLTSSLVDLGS
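Homogeneous AlphaScreen proximity assay pairing GST-Six1 with His-tagged Eya2 (added as 5X mix: 250 nM and 500 nM) in 50 mM Tris pH 8.0, 300 mM NaCl, 1 mM TCEP. Glutathione donor and nickel acceptor beads; 1 h, 37 °C, dark.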
TDP1 cell noCPT = qHTS for Inhibitors of human tyrosyl-DNA phosphodiesterase 1 (TDP1): qHTS in cells in absence of CPT; DT40 Tdp1-/- hTDP1 cells, no CPT, ATP luminescence, 48 h; Potency, µM (top dose mostly 46.2 µM), actives largely listed as inhibitors; hit rate 15% among 420,000; AID 686978, 2013; also: nearly all actives have a fitted effect of over 55% in size
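Camptothecin absent (DMSO only). Human TDP1-complemented DT40 knockout cells, 400 cells/well, 37 °C for minimum 48 hr; ATP measured via CellTiter-Glo, 30 min dark incubation, luminescence.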
TDP1 inh = TDP1 (human) enzyme inhibition | Potency, µM (series often up to 130 µM), usual class: inhibitors | Q9NUW8 | recombinant TDP1, AlphaScreen DNA substrate cleavage | hit rate 0.28% among 350,000; also: nearly all actives have a fitted effect of over 40% in size
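Recombinant E. coli-expressed Tdp1 (1 nM) preincubated with compound 15 min at RT, then 5'-biotin/3'-phosphotyrosine-FITC DNA substrate (15 nM) added for 5 min. AlphaScreen beads (10 ug/ml) added, 10 min RT; tyrosine-FITC cleavage read as signal loss.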
TDP1 cell CPT = growth inhibition of DT40 Tdp1-/-;hTDP1 cells with camptothecin (screen for TDP1 inhibitors) | Potency, µM (doses to about 46.2 µM), hits mostly inhibitors | hit rate 12% among 420,000 | AID 686979 | chicken DT40 Tdp1-/-;hTDP1 cells + 20 nM CPT, ATP luminescence, 48 h; also: nearly all actives have a fitted effect of over 55% in size
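Chicken DT40 Tdp1-/- cells stably complemented with human TDP1 were seeded at 400 cells/well in medium containing 20 nM camptothecin, exposed to pin-transferred compounds, and grown at 37 °C for at least 48 hr. Viability was read as ATP luminescence.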
Large screens that a line does not name were inactive. Unless noted, calls follow the shape of the dose curve; as a rule, active = well fitted curve in the direction sought with a large enough effect; inconclusive = small, poorly fitted or top-dose-only effect, or another doubt; inactive = no such curve, though single readings can be large; an effect the other way counts as inactive or inconclusive.

CCOC(=O)c1cn(Cc2ccccc2)c2cc(C)nn2c1=O	none
O=C(O)[C@H](Cc1ccccc1)N1C(=O)c2c(Cl)c(Cl)c(Cl)c(Cl)c2C1=O	none (no result: TDP1 inh)
O=C(c1ccccc1)c1cc([N+](=O)[O-])ccc1N1CCCC1	none
CCN(Cc1ccccc1)S(=O)(=O)c1ccc2c(c1)CC(C)N2C(=O)C1CCC1 (stereo not drawn)	TDP1 cell noCPT 18µM, TDP1 cell CPT inconclusive (no result: IL-1B inflam inh, CtBP-E1A inh, Six1-Eya2 inh)
CCn1cc(C(=O)NCC(C)C)c(=O)c2cc(F)c(N3CCN(C(=O)c4ccco4)CC3)cc21	TDP1 cell noCPT 21µM, TDP1 cell CPT inconclusive
O=S(=O)(c1cccc(F)c1)N1CCC(Oc2ccc(-n3cnnn3)cc2)CC1	TDP1 cell noCPT 15µM, TDP1 cell CPT 16µM (no result: IL-1B inflam inh, CtBP-E1A inh, Six1-Eya2 inh)
S=C1NC[C@H](CC2CCCCC2)N1CC1CCCCC1	TDP1 cell noCPT 23.1µM, TDP1 cell CPT 20.6µM (no result: CtBP-E1A inh)
Cc1cccc(OCC(=O)N2CCc3ccccc3C2)c1C	TDP1 cell noCPT inconclusive, TDP1 cell CPT inconclusive (no result: TDP1 inh)
COC(=O)N1CCC2(CC1)CCN(c1ccncc1)CC2	TDP1 cell noCPT 16.4µM, TDP1 cell CPT 7.31µM (no result: IL-1B inflam inh, CtBP-E1A inh, Six1-Eya2 inh, TDP1 inh)
C=C(C)COc1ccc(-c2nc(N)ncc2Oc2ccccc2OC)c(O)c1	IL-1B inflam inh -62, TDP1 cell noCPT inconclusive, TDP1 cell CPT inconclusive
O=C(Oc1ccc(N(Cc2cccs2)C2=NS(=O)(=O)c3ccccc32)cc1)c1ccc(Cl)cc1	TDP1 cell noCPT 18µM, TDP1 cell CPT inconclusive
O=C(Nc1ccc(N2CCN(C(=O)c3cccs3)CC2)c(Cl)c1)c1ccco1	IL-1B inflam inh inconclusive, TDP1 cell noCPT 15µM, TDP1 cell CPT inconclusive
N#Cc1ccc(CO/N=C/c2ccccc2)cc1	none
CCOc1ccc(NC(=O)C(C)Oc2ccccc2C(=O)Nc2cccc(Cl)c2Cl)cc1 (stereo not drawn)	TDP1 cell noCPT 18µM, TDP1 cell CPT inconclusive
CC(=O)c1cccc(S(=O)(=O)N2CCCC(c3nc(-c4ccc(C)o4)no3)C2)c1 (stereo not drawn)	TDP1 cell noCPT inconclusive, TDP1 cell CPT 18.4µM
CC(C)C(c1nnnn1C1CCCC1)N1c2ccccc2CC1C (stereo not drawn)	TDP1 cell noCPT 13µM, TDP1 cell CPT 20.6µM
COc1cc2c(NC3CCN(C)CC3)nc(N3CCCN(C)CC3)nc2cc1OCCN(C)CCN(C)C	none (no result: IL-1B inflam inh, CtBP-E1A inh, Six1-Eya2 inh, TDP1 inh)
COc1cc(CN2CCCC(CO)(Cc3cccc(Cl)c3)C2)cc(OC)c1O (stereo not drawn)	TDP1 cell noCPT inconclusive, TDP1 cell CPT inconclusive (no result: TDP1 inh)
O=C(OCc1ccccc1)N1CCC2CC1c1c(-c3ccc(C(F)(F)F)cc3)cccc12 (stereo not drawn)	TDP1 cell noCPT inconclusive, TDP1 cell CPT 16µM (no result: TDP1 inh)
CC(C)C(=O)NC(=S)Nc1ccc(CN2CCOCC2)cc1	none
COc1ccccc1C(=O)N[C@@H]1c2ccccc2C2(CCN(Cc3c(O)cccc3OC)CC2)[C@H]1O	TDP1 cell noCPT 18µM (no result: IL-1B inflam inh, CtBP-E1A inh, Six1-Eya2 inh, TDP1 inh)
COc1ccc(CCNC(=O)c2c(C)nn(-c3ccc(F)cc3)c2-n2cccc2)c(OC)c1OC	none (no result: IL-1B inflam inh, CtBP-E1A inh, Six1-Eya2 inh, TDP1 cell noCPT, TDP1 cell CPT)
Cc1cc(Br)ccc1OCC(=O)NNC(=O)c1ccc(NC(=O)C2CC2)cc1	TDP1 cell noCPT inconclusive, TDP1 cell CPT inconclusive
COc1ccc(OC)c(C(c2nnnn2C2CCCC2)N2CCN(c3ccc(F)cc3)CC2)c1 (stereo not drawn)	Six1-Eya2 inh inconclusive, TDP1 cell noCPT inconclusive, TDP1 cell CPT inconclusive
Cc1nc(SCC(=O)N(CC(C)C)C2CCS(=O)(=O)C2)c2ccccc2n1 (stereo not drawn)	TDP1 cell noCPT inconclusive
CCCCc1ccc(NC(=O)C(=O)NCCN2CCN(Cc3ccc([N+](=O)[O-])cc3)CC2)cc1	TDP1 cell noCPT 0.731µM, TDP1 cell CPT 3.26µM
COc1cc(/C=C2/SC(=O)NC2=O)ccc1Oc1ccc([N+](=O)[O-])cc1[N+](=O)[O-]	IL-1B inflam inh inconclusive, CtBP-E1A inh inconclusive, TDP1 cell noCPT inconclusive, TDP1 cell CPT inconclusive
COc1ccc(-n2nnnc2C(c2cccc3ccccc23)N2CCN(C/C=C/c3ccccc3)CC2)cc1 (stereo not drawn)	CtBP-E1A inh inconclusive, TDP1 cell noCPT 8.2µM, TDP1 cell CPT 7.31µM (no result: TDP1 inh)
Cc1ccc(C(=O)COC(=O)c2cc(-c3ccc(Cl)cc3)nc3ccccc23)cc1	TDP1 cell noCPT 20.6µM, TDP1 cell CPT 10.3µM (no result: IL-1B inflam inh, CtBP-E1A inh, Six1-Eya2 inh)
COc1ccccc1CN(C)C[C@H]1OCc2cnnn2CCCC(=O)N([C@H](C)CO)C[C@@H]1C	none (no result: TDP1 inh)
COc1ccc(CCN(C)C(=O)c2oc3ccccc3c2C)cc1OC	TDP1 cell noCPT inconclusive, TDP1 cell CPT inconclusive
C[C@@H]1CN([C@@H](C)CO)C(=O)Cc2cc(NC(=O)Nc3cccc4ccccc34)ccc2O[C@@H]1CN(C)S(C)(=O)=O	TDP1 cell CPT inconclusive
